In PubChem BioAssay (NCI):
This is part of a sample that, as a whole, favours compounds with a hit. Of some 79,000 tested, about 15% had one in any assay. Values without a mark were called inactive. No stated cut-off is given here; in the data, active means growth inhibition above about 70%; inactive means the rest.

Test: NCI Yeast Anticancer Drug Screen. Data for the mec2-1 strain (AID 157)
Settings: S. cerevisiae mec2-1 strain, at 50.0 µM, hits give high values
Method in brief: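 Test agents were screened against the mec2-1 yeast strain, with defined DNA repair or cell cycle alteration. Growth was scored as inhibition against vehicle-only controls.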

Row | SMILES | growth inhibition [%]
1 | c1ccc(N2C3Sc4ncccc4C2Sc2ncccc23)cc1 | 2.8
2 | OC1(C(O)(c2ccc(-c3ccccc3)cc2)c2ccc(-c3ccccc3)cc2)CCCCC1 | -7.85
3 | COc1cc(/C=C2\SC(=S)N(/C=C(/C#N)C(=O)c3ccc4ccccc4c3)C2=O)cc(OC)c1OC | 11.8
4 | O=C1CCN2C(=O)CCN12 | -10.2
5 | CC(=O)Nc1c(C)ncn(-c2ccccc2)c1=O | -19.9
6 | CCNc1ncc2nc(CC(=O)OC)c(=O)n(CC)c2n1 | 1.6
7 | CC(=O)OC1C(C(O)CO)OC2OC(C)(C)OC21 (stereo unspecified) | -14.1
8 | CC(C)=CCC/C(C)=C/CC/C(C)=C/C1CCC(=O)C1(C)C (stereo unspecified) | -38.4
9 | CCOc1ccccc1NC(=O)C(=O)C(c1ccccc1)S(=O)(=O)Cc1ccccc1 (stereo unspecified) | -12.5
10 | Oc1ccc2ccccc2c1-c1c(OC(c2ccccc2)c2ccccc2)ccc2ccccc12 | -19.2
11 | NC(N)=N/N=C(\c1nc2ccc([N+](=O)[O-])cc2[nH]c1=O)C(O)c1ccc([N+](=O)[O-])cc1 (stereo unspecified) | -24.9
12 | CCOC(=O)CC1C(C)C(C)NC(C)C1C (stereo unspecified) | -24.3
13 | O=C1CCCCC1N1CCCCC1 (stereo unspecified) | -14.7
14 | CN(C)C(=O)c1cccnc1 | -4.25
15 | CC(CCC(=O)O)[C@H]1CCC2[C@@H]3C(=O)C[C@@H]4CC(O)CC[C@]4(C)C3CC[C@@]21C (stereo partly specified) | 18.1
16 | CCC(c1ccccc1)c1cc(C(C)(C)C)cc(C(C)(C)C)c1O (stereo unspecified) | -36
